From PubChem BioAssay (NCI)
The panel holds about 79,000 compounds, 15% with a hit somewhere; the sample as a whole holds those more often. Values without a mark were called inactive. Calls of active or inactive are those of the source. Rule as the data show it: active = growth inhibition above about 70%; inactive = the rest.

What was measured:
[1] = NCI Yeast Anticancer Drug Screen. Data for the rad50 strain (AID 155);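 also: 0% = growth of vehicle-only cultures of the same strain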; details: S. cerevisiae rad50 strain growth inhibition; at 50.0 µM; active compounds read high
Method in brief: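 Genetically altered yeast (DNA repair pathway); compound treatment; growth inhibition vs vehicle ctrl.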

[2] = NCI Yeast Anticancer Drug Screen. Data for the mec2-1 strain (AID 157); details: S. cerevisiae mec2-1 strain, at 50.0 µM, active compounds read high
Method in brief: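 Cells of the genetically defined mec2-1 yeast strain are incubated with test compound. Inhibition of growth is calculated against vehicle-treated controls.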

[3] = NCI Yeast Anticancer Drug Screen. Data for the sgs1 mgt1 strain (AID 161);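 also: 0% = growth of cultures given vehicle only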; details: S. cerevisiae sgs1 mgt1 strain, at 50.0 µM, active compounds read high
Method in brief: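 Inhibition of yeast growth, normalised to vehicle-treated controls, is reported for a strain bearing genetic alterations in DNA damage repair.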

[4] = NCI Yeast Anticancer Drug Screen. Data for the cln2 rad14 strain (AID 165);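 also: 0% = growth equal to vehicle treated cultures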; details: S. cerevisiae cln2 rad14 strain, at 50.0 µM, active compounds read high
Method in brief: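 The screen exposed genetically defined yeast (cln2 rad14) to test compounds and scored growth inhibition relative to vehicle-treated controls.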

[5] = NCI Yeast Anticancer Drug Screen. Data for the bub3 strain (AID 167); details: S. cerevisiae bub3 mutant strain, at 50.0 µM, active compounds read high
Method in brief: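 Yeast carrying a defined mutation is treated with each compound, and growth is compared with that of vehicle-exposed cells to give inhibition.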

[6] = NCI Yeast Anticancer Drug Screen. Data for the mlh1 rad18 strain (AID 175); details: S. cerevisiae mlh1 rad18 strain growth inhibition; at 50.0 µM; active compounds read high
Method in brief: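 Compound-treated yeast growth, normalised to vehicle controls. Strain bears defined DNA repair mutations.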

Structure (SMILES)	growth inhibition [1]	growth inhibition [2]	growth inhibition [3]	growth inhibition [4]	growth inhibition [5]	growth inhibition [6]
CCC(OC(C)=O)c1ccccc1 (configuration not stated)	12.8%	17.2%	11.5%	6.45%	27.4%	1.5%
COc1ccccc1C=Nc1ccc(O)cc1	8.45%	12.3%	3.9%	-26.6%	3.5%	37.5%
CCCCN(C)C(=O)C1=C(C)NC(C)=C(C(=O)N(C)CCCC)C1	-1.45%	-26.4%	-12.2%	-20.3%	-16.2%	-58%
O.O.O=c1cc(Cl)[nH]c(=O)[nH]1.[NH2-].[NH2-].[Pt+4]	-21.9%	-18.1%	-2.4%	-47.6%	2.65%	35.7%
Oc1c(O)c(O)c(O)c(O)c1O	-5.3%	4.15%	7.45%	-13.9%	-0.45%	-3%
CCCCCCCNc1nc(N)nc(Cl)n1	-0.15%	-4.6%	5.75%	8.75%	-9.4%	10.9%
O=C(/C=C/c1cccs1)c1ccc(Cl)cc1	-26.6%	-41.3%	-9.45%	-2.8%	2.2%	-4.35%
c1ccc(-c2cc(-c3cc(-c4ccccc4)n[nH]3)[nH]n2)cc1	-9.95%	-8.15%	-21.4%	-19.2%	-16.6%	-37.1%
CC/C(CC(C)CC)=N\O (configuration not stated)	-17.4%	-18.2%	-23.4%	12.5%	-4.55%	-5.75%
CC1=C(C(=O)Nc2ccccc2C)C(c2ccccc2C)C(C(=O)Nc2ccccc2C)=C(C)N1	67.2%	62.6%	51.8%	27.3%	64.3%	57.7%
O=C(NC(=O)c1c(F)cccc1F)Nc1ccc(OCc2ccccc2)cc1	24.4%	0.15%	5.45%	9%	-4.15%	21.4%
O/N=C/c1nc2ccccc2s1	10.2%	22.8%	-3.65%	-55.6%	-17.6%	23.8%
OCC1(c2ccccc2)CCNCC1	-8.7%	-4.9%	-2.1%	-0.7%	-9.7%	26.6%
CC=C/C=C/[C@@H]1O[C@](O)([C@H](CC)C(=O)NC/C=C/C=C(\C)[C@@H](OC)[C@@H](C)[C@@H]2O[C@H](/C=C/C=C/C=C(\C)C(=O)c3c(O)cc[nH]c3=O)[C@H](O)[C@@H]2O)[C@H](O)[C@H](O)C1(C)C	35.2%	18.9%	38.9%	36.2%	29.9%	15.6%
CCOC(=O)NC1C2CC3C(C2)C31 (configuration not stated)	-54.6%	-32.7%	-29.4%	-20.6%	-52.4%	-32.5%
COc1ccc(NC(=O)Oc2ccccc2-c2ccccc2)cc1	1.1%	14.3%	-1.7%	-18.1%	-6.7%	-12.3%
CC(=O)C(C)C(=O)N1C(=O)N(C)C2(C)N(C)C(=O)NC12C (configuration not stated)	2.05%	-45.3%	-24.3%	8.4%	-5.8%	7.3%
O=C(NO)c1cc(O)c(O)c(O)c1	-14.5%	1.75%	-16.7%	-11.6%	-5.75%	-25.4%
COC(=O)c1ccccc1CC1Cc2ccc3c(c2C1)CCC3 (configuration not stated)	-0.8%	5.45%	-1.65%	-31.6%	2.55%	13.7%
O=S(=O)(O)c1ccccc1	-16.6%	-8.5%	-6.05%	-2.25%	0.15%	1.25%
O=C(/C=C/c1ccc(O)c(O)c1)OC1CC(O)(C(=O)O)CC(O)C1O (configuration not stated)	4.75%	5.9%	7.85%	11.4%	-2.75%	17.7%

Structure (SMILES)	growth inhibition [1]	growth inhibition [2]	growth inhibition [3]	growth inhibition [4]	growth inhibition [5]	growth inhibition [6]
COc1cc([C@@H]2OC[C@@H]3C(c4cc(OC)c5c(c4)OCO5)OC[C@@H]32)cc(OC)c1OC (some centres not stated)	23.8%	-4.5%	26.6%	31.1%	4.3%	-40.8%
O=C(O)c1ccc(F)c([N+](=O)[O-])c1	7.15%	-16.6%	17.4%	-22.6%	-11.6%	12.4%
CC12CC(=O)Nc3ccccc3N1C(c1ccccc1)=NO2 (configuration not stated)	-11.5%	-29.4%	-6.6%	3%	-14.8%	-7.4%
O=C(O)C1(N(CCO)CCO)CCCC1	-15.6%	-11.7%	3.4%	-35.3%	-11.2%	-1.65%
CCOc1ccnc2c(OC)c(C)c3nc4ccccc4nc3c12	7.6%	-13.2%	-4.65%	13.6%	-7.3%	91% (active)
CCOC(=O)CNC(=O)NC	1.25%	8.15%	-6.75%	-11.7%	-6.25%	38%
O=C1C2=C(OCCO2)C(=O)C2=C1OCO2	12.4%	18.4%	28%	7.55%	12.2%	4.4%
CCCCCCOC(=O)CCCCCC1CCCCC1	3.15%	-6.5%	2.3%	-77.4%	-6.05%	-6.55%
C=C(NC(C)=O)C(=O)CCC(N)=O	-0.75%	-0.7%	-7.5%	1.75%	4.75%	-53.7%
N#CC1=C(N2CCCC2)NC(=O)CC1=O	0%	-4.4%	-0.6%	35.6%	7.2%	1.4%
C/C(CCn1[nH]c(=O)ccc1=O)=N\NC(=O)C(=O)NN	-4.75%	-18.4%	-6.55%	2.55%	1.55%	-8.2%
CCNc1cc2oc(=O)cc(C)c2cc1C	-30.7%	-22.5%	-11.4%	8.05%	-19%	-28.2%
CN(CC(=O)C(O)C(O)C(O)CO)c1ccccc1 (configuration not stated)	-10.4%	-8.75%	-7.6%	-16.1%	-2.6%	-9.7%
Cc1ccc(S(=O)(=O)N/N=C/C(C)(C)C)cc1	17.4%	-3.25%	8.95%	-19%	-6.75%	16.6%
CCCP1(=O)C=C(C)C(=C(Cl)Cl)C(C)=C1 (configuration not stated)	6.9%	-19.2%	-7.55%	13.6%	-10.4%	6.4%
O=C(N/C(=C\c1ccccc1[N+](=O)[O-])c1nc2ccccc2[nH]1)c1ccccc1	-3.4%	-1.45%	1.2%	-1.15%	6.85%	-1.7%
COC(=O)CCNC(=O)OCc1ccccc1	14.6%	30%	-16.7%	26.6%	-49.6%	-75%
Cc1cc(Cl)c(=O)n(-c2ccc(Cl)cc2)n1	27.3%	-4.6%	9.45%	4.7%	15.3%	44.9%
O=c1[nH]cnc2c1ncn2CCCc1ccccc1	-1%	7.5%	2.8%	-69.6%	3%	-17.1%
O=C(O)C(CS)(c1ccccc1)c1ccccc1	0.65%	8.25%	7.7%	5.95%	-2.85%	11.4%
OCC1NCCCC1O (configuration not stated)	-17.5%	-25.6%	-22.9%	-8.55%	-18.1%	-10%
